# Measured values: PubChem BioAssay AID743441 (Broad Institute, 2014)
# Results with a measured potency or affinity are listed apart. Calls of active or inactive are those of the source.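 Rule for the calls: active = cell toxicity seen as a signal drop, with half-maximal potency at most twice the top valid dose; inconclusive = flat curve with a partial drop, or a poor fit; inactive = the rest, including rises in signal.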
# Assay: ATP-based viability loss in HEK293T cells – cell-based, CellTiter-Glo luminescence, cherry-picked samples, set 4, cytotoxicity control, dose response (AID 743441)
# Details: 72 h; series mostly up to 26 µM; activity change, negative = cytotoxicity: at the top concentration
row,Structure (SMILES),"activity change, negative = cytotoxicity"
1,CC1(Cc2ccccc2C#N)C(=O)Nc2cc(-c3ccccc3Cl)ccc21 (stereo not drawn),-13.1 unspecified (inactive)
2,CC(CNc1ccc(Cl)cc1)(CNc1ccc(Cl)cc1)[N+](=O)[O-],6.79 unspecified (inactive)
3,O=C(O)c1cc([N+](=O)[O-])ccc1NCc1ccccc1,13.4 unspecified (inactive)
4,Cc1noc(C)c1NC(=O)Nc1ccc2c(c1)C(=O)N([C@H](C)CO)C[C@@H](C)[C@@H](CN(C)C(=O)Nc1ccc3c(c1)OCO3)OCCCC[C@@H](C)O2,8.97 unspecified (inactive)
5,CSc1nc(N)nc(SC2C=CCCC2)c1C#N (stereo not drawn),2.53 unspecified (inactive)
6,C[C@@H]1CCCCO[C@H](CN(C)C(=O)CCCN(C)C)[C@H](C)CN([C@@H](C)CO)C(=O)c2cc(NC(=O)Nc3cccc4ccccc34)ccc2O1,23.1 unspecified (inactive)
7,COc1cccc(C(=O)Nc2cc(C)nn2-c2ccccc2)c1OC,14.1 unspecified (inactive)
8,CCOC(=O)c1c(NC(=O)Cc2cccs2)sc(C)c1C,21 unspecified (inactive)
9,Cc1ccc(C)c(NC(=O)CSc2nc3nc(-c4cccs4)cc(C(F)(F)F)c3c(=O)[nH]2)c1,18.9 unspecified (inactive)
10,COC(=O)c1c(NC(=O)CCC(=O)O)sc(Cc2ccccc2)c1C,9.22 unspecified (inactive)
11,Cc1[nH]c(=S)sc1Cc1ccc(Cl)c(Cl)c1,0.291 unspecified (inactive)
12,Cc1ccc(S(=O)(=O)N2CC[C@H]3[C@H](CO)Nc4ccc(Br)cc4[C@H]32)cc1,23.6 unspecified (inactive)
13,COc1ccc(Nc2oc(-c3ccco3)nc2S(=O)(=O)c2ccc(F)cc2)cc1,-2.57 unspecified (inactive)
14,C[C@@H]1CCCCO[C@H](CN(C)CC2CC2)[C@H](C)CN([C@@H](C)CO)C(=O)c2cc(NC(=O)Nc3cccc4ccccc34)ccc2O1,12.6 unspecified (inactive)
15,COc1ccc2[nH]c3c(=O)n(CCCCC(=O)NCCC(C)C)c(=S)[nH]c3c2c1,7.22 unspecified (inactive)
16,Cc1cc(C)c(C#N)c(N2CCN(c3ccccc3)CC2)n1,-9.92 unspecified (inactive)
17,COc1ccc(NC(=O)c2ccc(-c3ccc([N+](=O)[O-])cc3)o2)cc1,8.52 unspecified (inactive)
18,CC[C@H]1OC(=O)[C@H](C)[C@@H](O[C@H]2C[C@@](C)(OC)[C@@H](O)[C@H](C)O2)[C@H](C)[C@@H](O[C@@H]2O[C@H](C)C[C@H](N(C)C)[C@H]2O)[C@](C)(O)C[C@@H](C)[C@@H]2N[C@@H](COCCOC)O[C@H]([C@H]2C)[C@]1(C)O,8.74 unspecified (inactive)
